Data published in PubChem BioAssay AID1159580 (chemical genetic matrix, 2015).
Screen size: about 5,500 compounds; about 2,000 (36%) were called active. Inconclusive results (about 18%) are left out. Cut-off read from the data, not from the text of the source: active = normalized growth mostly below about 0.91 (no sharp cut-off); inconclusive = no clear call, values can overlap the other calls; inactive = mostly above about 0.92. This is one part of the list.

Test: chemical genetic growth profiling, strain panel (AID 1159580);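 note: tested at 20 µM; growth read once vehicle control cultures reached saturation at 30 °C; 1 = growth at the plate median or of vehicle wells; lower values mean less growth of the strain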
Details: S. cerevisiae deletion strains, growth OD

Measured: normalized growth

COP(=O)(OC)C(O)C(Cl)(Cl)Cl (stereo not drawn)
inactive: locus YHR030C, strain SLT2, stronger effect = lower value 0.998 | locus YHR079C, strain IRE1, stronger effect = lower value 1.03 | locus YJL095W, strain BCK1, stronger effect = lower value 1.01 | locus YJR066W, strain TOR1, stronger effect = lower value 0.938 | locus YLR113W, strain HOG1, stronger effect = lower value 1 | locus YNL183C, strain NPR1, stronger effect = lower value 0.962 | locus YOR231W, strain MKK1, stronger effect = lower value 1.03 | locus YPL256C, strain CLN2, stronger effect = lower value 0.988
